From PubChem BioAssay AID1850 (Southern Research Specialized Biocontainment Screening …, 2009) come the findings set out here.

Where “and” joins values, the source holds several entries; their conditions need not be identical. Equal entries are not always repeated. In all, about 310,000 compounds went through this assay and about 1,000 (0.32%) were called active. No rule for the calls is given here. A selection follows. Results with a measured potency or affinity are listed apart.

This test can be described thus: Inhibition of PhoP regulon, Salmonella typhi GFP reporter cells, confirmation, 4 h (AID 1850).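 Also: 0% = induced wells with vehicle and 100% = uninduced wells.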 As to conditions: Salmonella Typhi PhoP-promoter GFP reporter, fluorescence, at 50 µM, active compounds read high.
As for `CC1CCCCC1NC(=O)COC(=O)COc1ccccc1Cl` (stereo not given), the inhibition (usually the drop in the measured response relative to a control, in per cent) is -4.09% (inactive).
The figure for `O=C(CCS(=O)(=O)c1cccc2nonc12)N1CCCc2ccccc21` is 4.05% (inactive); for `CCOc1ccc(C(=O)Nc2nc(C)c(C(=O)OC)s2)cc1` it is -11% (inactive).
The figure for `CCOc1ccc(S(=O)(=O)N2CN3CCN(C3)C2)cc1` is -2.97% (inactive).
For `Cc1ccc(S(=O)(=O)N2CN3CCN(C3)C2)cc1` the value was 13.8% (inactive); for `Cc1ccc(N2C(=O)c3ccccc3C2=O)cc1`, -2.86% (inactive); for `CC(=O)N(c1ccc(Cl)cc1)c1nc(C)cc(C)c1C#N`, 6.97% (inactive).
As for `CCc1ccc(NC(=O)Nc2cnccn2)cc1`, the inhibition was -5.86% (inactive).
For `O=C(Nc1ccncc1)Nc1ccc(F)c(Cl)c1` the value was 14.2% (inactive).
The figure for `S=C(NCc1ccc(Cl)cc1)Nc1ccccc1` is -8.41% (inactive); for `S=C(NCc1ccncc1)Nc1ccc(Cl)cc1` it is -0.61% (inactive); for `CCc1ccc(NC(=O)Nc2ccon2)cc1` it is -5.91% (inactive).
For `O=C(Nc1ccncc1)Nc1ccncc1` the value was 0.03% (inactive); for `O=C1CCS/C(=N\N=C\c2ccc(Cl)cc2Cl)N1`, 6.05% (inactive); for `CCc1ccc(-c2cc3c(=O)n(CC(=O)NCCCN4CCN(C)CC4)ncn3n2)cc1`, 5.21% (inactive).
As to `CC1CCCCC1NC(=O)CSc1ccc([N+](=O)[O-])cc1` (stereo not given), the inhibition is 6.99% (inactive).
For `Cc1cc(-c2nnc3n2N=C(c2ccc(F)cc2)CS3)n[nH]1` the value was -5.9% (inactive).
For `COc1ccccc1-n1c(C)cc(C=O)c1C` the value was -1.75% (inactive); for `CCCc1nc(Cl)c(C#N)c2c1CCCC2`, -3.33% (inactive); for `CCOC(=O)Cc1cn2c(=O)cc(CSCC(=O)Nc3ccc(C)c(C)c3)nc2s1`, -2.4% (inactive).
Take `COc1cc2[nH]c3c(c2cc1OC)CCN1CCCC[C@@H]31`: the inhibition is 5.9% (inactive).
For `O=S(=O)(c1ccc(F)cc1)c1nc(-c2ccco2)oc1Nc1ccc(F)cc1`, the inhibition was -12.3% (inactive).
The figure for `C=CCn1c(SCC(=O)NC2CCS(=O)(=O)C2)nnc1-c1ccc(Cl)cc1` (stereo not given) is -6.21% (inactive); for `O=C(CSc1nnc(C2COc3ccccc3O2)o1)Nc1ccc(F)cc1Cl` (stereo not given) it is -3.78% (inactive); for `O=C(Nc1nnc(C2=COCCO2)o1)c1ccc(F)cc1` it is 1.96% (inactive).
The figure for `CCOC(=O)C1=C(COC(=O)C2(C)CC2(Cl)Cl)NC(=O)NC1c1ccc(OC)cc1` (stereo not given) is 6.71% (inactive); for `COc1ccccc1CNCC(=O)Nc1cc(S(=O)(=O)N2CCCCCC2)ccc1Cl` it is -6.34% (inactive).
For `CCN(c1ccc(C(O)(C(=O)OC)C(F)(F)F)cc1)S(=O)(=O)c1ccccc1` (stereo not given) the value was -2.75% (inactive); for `COc1ccc(Cl)cc1C(=O)NCCN(C)C`, -0.53% (inactive); for `CN(C)CCNC(=O)COc1ccc(Cl)cc1Cl`, 1.91% (inactive).
On to `CCCSc1nc(N)cc(=O)[nH]1`, for which the inhibition was 5.93% (inactive).
The figure for `Cc1ccc2c(c1)c1c3n2CCCNC3CCC1` (stereo not given) is 5.15% (inactive); for `Oc1ccc2c(c1)c1c3n2CCNC3CCC1` (stereo not given) it is -4.83% (inactive); for `Cc1ccc2c(c1)c1c3n2CCN=C3CCC1` it is 0.52% (inactive).
For `Cc1ccc2c(c1)c1c3n2CCN(C(=O)CCl)C3CCC1` (stereo not given) the value was 7.2% (inactive); for `Cc1ccc2c(c1)c1c3n2CCN(C(=O)CN2CCN(C)CC2)C3CCC1` (stereo not given), 4.43% (inactive).
For `c1ccc(-c2ccc3c(c2)c2c4n3CCN=C4CCC2)cc1` the value was 6.31% (inactive).
Regarding `CCOP(=O)(c1ccccc1)C1(O)CCCCC1` (stereo not given), the inhibition is 14.1% (inactive).
For `Cc1ccc(S(=O)(=O)N2C(=O)CCC2C(=O)O/N=C(\N)c2ccccc2)cc1` (stereo not given) the value was -13.3% (inactive); for `O=C(CN(C(=O)c1csnn1)c1ccccc1Cl)NC1CCCC1`, 13.4% (inactive).
The figure for `O=C(O)c1cccc([N+](=O)[O-])c1C(=O)Nc1nc2ccccc2s1` is 4.78% (inactive); for `CCn1c(CN2c3ccccc3Sc3ccccc32)n[nH]c1=S` it is 4.44% (inactive); for `O=C(c1cccc(Cl)c1)N1CCCc2ccccc21` it is 4.51% (inactive).
For `Cc1ccc(S(=O)(=O)N2CCN(c3cnn(C)c(=O)c3Cl)CC2)cc1` the value was -6.96% (inactive); for `CCCCn1c(N)c(N(CCC(C)C)C(=O)CCN2C(=O)C3CC=CCC3C2=O)c(=O)[nH]c1=O` (stereo not given), 0.9% (inactive).
As for `CCOC(=O)c1c(NC(=O)Cn2nc(C(=O)O)c3ccccc3c2=O)sc2c1CCC(C)C2` (stereo not given), the inhibition was 17.9% (inactive).
The figure for `COc1cccc(C2(O)CC(C(F)(F)F)=NN2C(=O)c2ccccn2)c1` (stereo not given) is 7.91% (inactive); for `C[n+]1c2n(c3ccccc31)N=C(c1ccc(Cl)cc1)CS2` it is 12.3% (inactive).
The figure for `C[n+]1c2n(c3ccccc31)N=C(c1ccccc1)CS2` is 0.32% (inactive) and 11.8% (inactive); for `O=C(CSC1=NS(=O)(=O)c2ccccc2N1)NCc1ccc(F)cc1` it is -4.98% (inactive).
The figure for `O=C(Cc1ccccc1)NCC(=O)N/N=C/c1ccc([N+](=O)[O-])s1` is 11.8% (inactive).
With `O=C(CNC(=O)c1ccccc1)N/N=C/c1cccs1`, the inhibition was -1.08% (inactive).
For `O=C(Cc1cccs1)N/N=C/c1ccccc1` the value was 10.9% (inactive).
The figure for `O=C(Cc1ccccc1)N/N=C/c1ccc([N+](=O)[O-])s1` is -7.77% (inactive); for `O=C(CNC(=O)c1ccccc1Cl)N/N=C/c1ccc([N+](=O)[O-])s1` it is -11.8% (inactive).
The figure for `O=C(CNC(=O)c1cccc(F)c1)N/N=C/c1cccc([N+](=O)[O-])c1` is -5.75% (inactive); for `Cn1cccc1Cc1nnc(SCC(=O)Nc2ccc3c(c2)OCO3)n1-c1ccc(F)cc1` it is -1.53% (inactive); for `NC(=O)CN1C(=O)NC2(CCOc3ccccc32)C1=O` (stereo not given) it is 1.52% (inactive).
`CC(=O)Nc1ccc(NC(=O)c2cccc(-c3cc4ccccc4oc3=O)c2)cc1`: the inhibition was 12.9% (inactive).
The figure for `CCn1cc(C(=O)NCCCOC(C)C)c2cc(OC)c(OC)cc2c1=O` is 2.36% (inactive); for `CN(C)c1ccc(P(=O)(COc2ccc([N+](=O)[O-])cc2)c2ccc(N(C)C)cc2)cc1` it is 2.27% (inactive); for `O=C(CSc1ccc(-c2cccnc2)nn1)N1CCCCCC1` it is 1.55% (inactive).
For `O=C(CCCn1cc([N+](=O)[O-])cn1)NCc1ccccc1` the value was 8.46% (inactive); for `Cc1c(C(=S)NC(=O)C2CC2)c(=O)n(-c2ccccc2)n1C`, -1.42% (inactive); for `CCc1ccc2c(CN(CC)Cc3nc4ccccc4c(=O)[nH]3)cc(=O)oc2c1`, 1.52% (inactive).
The figure for `Nc1nc2ccccc2n1CCOc1ccc(F)cc1` is -3.28% (inactive).
Regarding `CCn1c(N)nc2ccccc21`, the inhibition is 4.17% (inactive).
The figure for `Cc1ccc(Cn2c(N)nc3ccccc32)cc1` is 9.42% (inactive); for `Nc1nc2ccccc2n1CCOc1ccc(Cl)cc1` it is 14.7% (inactive); for `Cc1ccc(NS(=O)(=O)c2ccc(C(=O)N3CC(C)CC(C)C3)cc2)cc1` (stereo not given) it is -0.14% (inactive).
With `Cc1cc(=O)oc2cc(OCc3ccc(S(=O)(=O)N4CCOCC4)cc3)ccc12`, the inhibition is -0.96% (inactive).
The figure for `CC(C(=O)NC1C=CS(=O)(=O)C1)N1C(=O)/C(=C\c2ccccc2)SC1=S` (stereo not given) is -9.78% (inactive); for `COc1ccc(/C=C2\SC(=S)N(C(C)C(=O)NC3C=CS(=O)(=O)C3)C2=O)cc1` (stereo not given) it is 0.74% (inactive); for `CC(C)c1ccc(/C=C2\SC(=O)N(CC(=O)NC3CCS(=O)(=O)C3)C2=O)cc1` (stereo not given) it is -0.28% (inactive).
For `O=C(CN1C(=O)/C(=C/c2cccc(Cl)c2)SC1=S)NC1C=CS(=O)(=O)C1` (stereo not given) the value was -2.52% (inactive).
Regarding `CC(C(=O)N(C)C1CCS(=O)(=O)C1)N1C(=O)/C(=C/c2ccc(F)cc2)SC1=S` (stereo not given), the inhibition is -40% (inactive).
For `COc1cccc(/C=C2\SC(=S)N(C(C)C(=O)NC3C=CS(=O)(=O)C3)C2=O)c1` (stereo not given) the value was -39% (inactive).
For `COc1cc2c(cc1OC)C(C)N(C(=O)c1c(C)noc1C)CC2` (stereo not given) the value was -18.4% (inactive); for `CC(=O)CCC(=O)OCC(=O)Nc1ccc(SC(F)F)cc1`, -3.54% (inactive).
For `O=C1CCC(=O)N1c1ccc(NC2CCN(Cc3ccccc3)CC2)c([N+](=O)[O-])c1` the value was -3.82% (inactive); for `CC1(C)C2CC[C@]3(C)C(CC=C4[C@@H]5C[C@@](C)(CO)[C@@H](O)C[C@]5(C(=O)O)CC[C@]43C)[C@@]2(C)CC[C@@H]1O` (stereo not given in full), -13.5% (inactive).
On to `CC(C)(C)NCc1cccn1-c1sc2c(c1C#N)CCCC2`, for which the inhibition was -5.99% (inactive).
For `C=CC[n+]1c(/C=C2\C=Cc3cc(C)ccc3N2CC)ccc2ccccc21` the value was -11.1% (inactive); for `CCN1/C(=C/c2ccc3ccccc3[n+]2CCCS(=O)(=O)[O-])C=Cc2cc(C)ccc21`, 14.2% (inactive); for `CCOC(=O)C(=CNc1ccc(C(O)(C(=O)OCC)C(F)(F)F)cc1C)C(=O)OCC` (stereo not given), -10.1% (inactive).
The figure for `CCOC(=O)c1[nH]c2ccc(OC)cc2c1NC(=O)CN1CCSCC1` is 6.71% (inactive).
For `Cc1cccc(N2CCN(C(=O)c3csc4ccccc34)CC2C)c1` (stereo not given) the value was -6.46% (inactive).
Take `Cc1cc(C(=O)N/N=C/c2ccc([N+](=O)[O-])o2)c(C)o1`: the inhibition was -1.11% (inactive).
The figure for `O=C(CSc1ccc(Cl)cc1)N/N=C/c1ccc([N+](=O)[O-])o1` is -1.14% (inactive); for `Cc1ccc(NC(=O)CCC(=O)N/N=C/c2ccc([N+](=O)[O-])o2)cc1C` it is -0.54% (inactive); for `CCCOc1ccc(CCC(=O)N/N=C/c2ccc([N+](=O)[O-])o2)cc1` it is 3.44% (inactive).
The figure for `Nc1nonc1C(=O)N/N=C/c1ccc([N+](=O)[O-])o1` is -4.72% (inactive); for `CCCCCC(=O)N/N=C/c1ccc([N+](=O)[O-])o1` it is 17.1% (inactive).
For `Cc1nonc1C(=O)N/N=C/c1cccc(O)c1` the value was -9.29% (inactive); for `Cc1nonc1C(=O)N/N=C/c1ccc(O)c(O)c1`, -18.7% (inactive).
